Results filed as inconclusive are left out. Calls of active or inactive are those of the source. Calls come from the whole dose curve; as a rule, active = well fitted curve in the direction sought with a large enough effect; inconclusive = small, poorly fitted or top-dose-only effect, or another doubt; inactive = no such curve, though single readings can be large; an effect the other way counts as inactive or inconclusive.
Key:
JEG-3 = experiment: Primary qHTS to identify gynecologic anti-cancer compounds using libraries of approved drugs and bioactive compounds (AID 1345084); conditions: Gynecologic cancer cell panel viability, ATPlite luminescence, 48 h; series mostly up to 57.5 µM; note: nearly all actives have a fitted effect of over 55% in size
How it was run: (§1)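 48 h compound exposure at 37 C, 5% CO2; five-point qHTS. ATPlite luminescence readout of cell ATP.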

OV90 = experiment: as above; conditions: Gynecologic cancer cell panel viability, ATPlite luminescence, 48 h; series mostly up to 57.5 µM
How it was run: as §1

PA-1 = experiment: as above; conditions: Gynecologic cancer cell panel viability, ATPlite luminescence, 48 h; series mostly up to 57.5 µM
How it was run: as §1

SKOV3 = experiment: as above; conditions: Gynecologic cancer cell panel viability, ATPlite luminescence, 48 h; series mostly up to 57.5 µM
How it was run: as §1

Tov-21-G = experiment: as above; conditions: Gynecologic cancer cell panel viability, ATPlite luminescence, 48 h; series mostly up to 57.5 µM
How it was run: as §1

Tov112D = experiment: as above; conditions: Gynecologic cancer cell panel viability, ATPlite luminescence, 48 h; series mostly up to 57.5 µM
How it was run: as §1

[1] = qHTS assay to identify inhibitors of the type 1 interferon - major histocompatibility complex class I in skeletal muscle: Counter screen cell viability and HiBit confirmation (AID 1347412); conditions: iHSKM muscle cells + IFN-b, HiBiT or CellTiter-Glo, 24 h; for activity change, negative = inhibition: at 45.9 µM (top of the series); for all read-outs here: nearly all actives have a fitted effect of over 60% in size
How it was run: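 CRISPR HLA-B*08:01-HiBit immortalized human myoblasts (C25cl48) stimulated with 4 ng/ml IFN-beta and compounds (12-point 1:3, top 46 uM final) for 24 h at 37 C. Duplicate plates read by HiBit lytic luminescence or CellTiter Glo ATP.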
% is set by controls: 0 for no effect and ±100 for the full control effect; potency is the fitted concentration of half-maximal effect.

COc1cc2c(Oc3ccc(NC(=O)C4(C(=O)Nc5ccc(F)cc5)CC4)cc3F)ccnc2cc1OCCCN1CCOCC1
inactive: Potency (JEG-3)
active: Potency (OV90) 12.6 µM | Potency (PA-1) 28.2 µM | Potency (SKOV3) 22.4 µM | Potency (Tov-21-G) 15.8 µM | Potency (Tov112D) 12.6 µM

COc1ccc(-n2nc(C(N)=O)c3c2C(=O)N(c2ccc(N4CCCCC4=O)cc2)CC3)cc1
inactive: Potency (JEG-3) | Potency (OV90) | Potency (PA-1) | Potency (SKOV3) | Potency (Tov-21-G) | Potency (Tov112D)

Cc1ccc(CN2CCNCC2)cc1NC(=O)CNc1ccc(F)c(F)c1
inactive: Potency (JEG-3) | Potency (OV90) | Potency (PA-1) | Potency (SKOV3) | Potency (Tov-21-G) | Potency (Tov112D)

Cc1c(Cn2c(C)nc3c(C(=O)O)cc(N4CCOCC4)cc32)cccc1C(F)(F)F
inactive: Potency (JEG-3) | Potency (OV90) | Potency (PA-1) | Potency (SKOV3) | Potency (Tov-21-G) | Potency (Tov112D)

C=CC(=O)Nc1cccc(Oc2nc(Nc3ccc(N4CCN(C)CC4)cc3OC)ncc2Cl)c1
active: Potency (SKOV3) 15.8 µM
inactive: Potency (JEG-3) | Potency (OV90) | Potency (PA-1)

C1Cc2[nH]nc(-c3nn[nH]n3)c2C1
inactive: Potency (JEG-3) | Potency (OV90) | Potency (PA-1) | Potency (SKOV3) | Potency (Tov-21-G) | Potency (Tov112D)

CCCn1c(=O)c2[nH]c(-c3cnn(Cc4cccc(C(F)(F)F)c4)c3)nc2n(CC)c1=O
inactive: Potency (JEG-3) | Potency (OV90) | Potency (PA-1) | Potency (SKOV3) | Potency (Tov-21-G) | Potency (Tov112D)

Clc1ccc2ncc(-c3cccc(NC4CNC4)n3)n2c1
inactive: Potency (JEG-3) | Potency (OV90) | Potency (PA-1) | Potency (SKOV3) | Potency (Tov-21-G) | Potency (Tov112D)

CC(C)Nc1cc(C(F)(F)F)cc2nc(NC(=O)c3cccnc3)nn12
inactive: Potency (JEG-3) | Potency (OV90) | Potency (SKOV3) | Potency (Tov-21-G)

Cc1cc(CN2CCN(c3c(Br)cnc4nc(-c5ccc(N6CCN(C)CC6)cc5)[nH]c34)CC2)no1
active: Potency ([1]; HiBiT) 8.83 µM | Potency ([1]; Viability) 11.1 µM
inactive: Potency (JEG-3) | Potency (OV90) | Potency (SKOV3)

CCc1cc2c(cc1N1CCC(N3CCOCC3)CC1)C(C)(C)c1[nH]c3cc(C#N)ccc3c1C2=O
inactive: Potency (JEG-3) | Potency (OV90) | Potency (PA-1) | Potency (Tov-21-G) | Potency (Tov112D)

C=CC(=O)N1CCC[C@@H](n2nc(-c3ccc(Oc4ccccc4)cc3)c3c(N)ncnc32)C1
inactive: Potency (JEG-3) | Potency (OV90) | Potency (PA-1) | Potency (Tov-21-G) | Potency (Tov112D)

C#Cc1cccc(Nc2ncnc3cc(OC)c(OCCCCCCC(=O)NO)cc23)c1
inactive: activity change, negative = inhibition ([1]; Viability) -17%
active: Potency (JEG-3) 10 µM | Potency (OV90) 5.62 µM | Potency (PA-1) 5.01 µM | Potency (SKOV3) 8.91 µM | Potency (Tov-21-G) 10 µM | Potency (Tov112D) 7.08 µM | Potency ([1]; HiBiT) 2.49 µM

CN1CCN(Cc2ccc(NC(=O)Nc3ccc(Oc4cc(NC(=O)C5CC5)ncn4)cc3)cc2C(F)(F)F)CC1
active: Potency (JEG-3) 2.82 µM | Potency (OV90) 0.631 µM | Potency (PA-1) 0.794 µM | Potency (Tov112D) 0.708 µM | Potency ([1]; HiBiT) 0.442 µM
inactive: activity change, negative = inhibition ([1]; Viability) 13.9%

O=C(c1ccc(Nc2nccc(-c3cc4ccccc4s3)n2)cc1)N1CCC(N2CCCC2)CC1
inactive: Potency (JEG-3) | Potency (OV90) | Potency (Tov112D)
active: Potency (SKOV3) 25.1 µM | Potency (Tov-21-G) 28.2 µM | Potency ([1]; HiBiT) 17.6 µM

COc1cc(C(=O)N2CCC(N3CCN(C)CC3)CC2)ccc1Nc1ncc2c(n1)N(C)c1ccccc1C(=O)N2C
active: Potency (SKOV3) 8.91 µM
inactive: Potency (JEG-3) | Potency (OV90) | activity change, negative = inhibition ([1]; Viability) -1.11%

O=C(CCCCCCNC(=O)c1cnc(N(c2ccccc2)c2ccccc2)nc1)NO
active: Potency (JEG-3) 15.8 µM | Potency (OV90) 8.91 µM | Potency (PA-1) 3.16 µM | Potency (Tov112D) 28.2 µM

CNC(=O)CN1CCC(Oc2cc3c(Nc4cccc(Cl)c4F)ncnc3cc2OC)CC1
active: Potency (SKOV3) 14.1 µM
inactive: Potency (JEG-3) | Potency (OV90) | Potency (PA-1) | Potency (Tov112D)

CC(=O)Nc1sc2c(c1-c1nc3ccccc3s1)CNC2
active: Potency (PA-1) 31.6 µM
inactive: Potency (JEG-3) | Potency (OV90) | Potency (Tov112D)

CN1CCC(CNc2ccc3ncc(-c4cccc(OC(F)(F)F)c4)n3n2)CC1
active: Potency ([1]; HiBiT) 22.2 µM | Potency ([1]; Viability) 31.3 µM
inactive: Potency (JEG-3) | Potency (OV90) | Potency (PA-1) | Potency (Tov-21-G) | Potency (Tov112D)

Nc1ccccc1NC(=O)c1ccc(CNC(=O)OCc2cccnc2)cc1
active: Potency (JEG-3) 15.8 µM | Potency (OV90) 0.631 µM | Potency (PA-1) 3.16 µM | Potency (Tov-21-G) 8.91 µM

Nc1nccc(Oc2ccc(NC(=O)c3c[nH]cc(-c4ccc(F)cc4)c3=O)cc2F)c1Cl
inactive: Potency (JEG-3) | Potency (OV90) | Potency (PA-1) | Potency (Tov-21-G) | Potency (Tov112D) | activity change, negative = inhibition ([1]; Viability) 1.85%

COc1cc2c(Oc3ccc(-c4cnc(Nc5ccc(F)cc5)n(C)c4=O)cc3F)ccnc2cc1OCCCN1CCOCC1
inactive: Potency (JEG-3) | Potency (OV90) | Potency (SKOV3)

O=c1c2ccccc2nc2n1CCc1c-2[nH]c2ccccc12
inactive: Potency (JEG-3) | Potency (OV90) | Potency (PA-1) | Potency (Tov-21-G) | Potency (Tov112D)

COc1cc2c(NC3CCN(C(C)C)CC3)nc(C3CCCCC3)nc2cc1OCCCN1CCCC1
active: Potency (JEG-3) 10 µM | Potency (OV90) 11.2 µM | Potency (PA-1) 31.6 µM | Potency (SKOV3) 12.6 µM | Potency (Tov112D) 22.4 µM

From PubChem BioAssay (NCATS)
